Source: PubChem (several laboratories)
Rows were chosen to be rich in hits. Some 2.2% of all compounds tested hit in one or more screens of this group.
PLCb3 inh – human PLC-beta3 inhibitors, primary screen, biochemical, fluorescence | Purified PLC-beta3, fluorogenic substrate | inhibition, % at 12.2 µM | hit rate 0.18% among 370,000; in the data active means inhibition above about 11%
Target sequence (Q01970 whole entry, looked up): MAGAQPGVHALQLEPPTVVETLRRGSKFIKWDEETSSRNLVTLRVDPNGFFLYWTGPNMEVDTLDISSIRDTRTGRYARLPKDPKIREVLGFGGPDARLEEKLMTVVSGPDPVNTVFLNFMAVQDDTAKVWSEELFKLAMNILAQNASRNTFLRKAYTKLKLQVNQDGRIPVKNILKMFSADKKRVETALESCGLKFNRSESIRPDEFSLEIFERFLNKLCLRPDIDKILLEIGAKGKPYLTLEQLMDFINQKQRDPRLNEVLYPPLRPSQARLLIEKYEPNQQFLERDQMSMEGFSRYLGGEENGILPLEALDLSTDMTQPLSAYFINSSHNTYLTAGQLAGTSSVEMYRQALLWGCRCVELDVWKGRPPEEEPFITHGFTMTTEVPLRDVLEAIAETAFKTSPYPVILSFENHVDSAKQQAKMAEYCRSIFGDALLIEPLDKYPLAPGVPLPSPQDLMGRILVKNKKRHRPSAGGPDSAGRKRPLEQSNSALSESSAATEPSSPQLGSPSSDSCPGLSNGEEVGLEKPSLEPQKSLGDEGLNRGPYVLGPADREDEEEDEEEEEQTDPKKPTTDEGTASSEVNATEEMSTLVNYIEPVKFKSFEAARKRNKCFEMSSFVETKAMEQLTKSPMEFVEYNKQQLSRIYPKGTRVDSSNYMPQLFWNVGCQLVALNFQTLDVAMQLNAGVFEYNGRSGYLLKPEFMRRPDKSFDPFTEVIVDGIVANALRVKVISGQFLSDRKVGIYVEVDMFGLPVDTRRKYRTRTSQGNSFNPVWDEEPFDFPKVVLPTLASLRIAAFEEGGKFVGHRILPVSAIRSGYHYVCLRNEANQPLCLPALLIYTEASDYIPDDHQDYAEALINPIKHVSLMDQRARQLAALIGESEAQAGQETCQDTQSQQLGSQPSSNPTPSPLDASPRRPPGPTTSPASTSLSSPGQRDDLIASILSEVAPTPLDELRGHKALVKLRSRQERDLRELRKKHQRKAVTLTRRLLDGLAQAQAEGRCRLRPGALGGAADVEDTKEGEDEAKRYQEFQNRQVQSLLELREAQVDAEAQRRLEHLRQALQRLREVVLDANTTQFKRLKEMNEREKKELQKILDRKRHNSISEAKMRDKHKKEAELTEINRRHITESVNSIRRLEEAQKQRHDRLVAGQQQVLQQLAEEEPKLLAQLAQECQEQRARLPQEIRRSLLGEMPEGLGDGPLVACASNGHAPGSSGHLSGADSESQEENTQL
FAS-TE inh – FAS thioesterase domain inhibitors, primary screen, biochemical, fluorescence intensity, uHTS. Fatty acid synthase (Homo sapiens), P49327. recombinant FAS-TE, OMFH fluorogenic substrate, fluorescence endpoint. inhibition, % at 15 µM. hit rate 0.67% among 360,000;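 active means compounds whose normalised, plate-corrected inhibition of enzyme fluorescence in the single-dose primary screen is 50% or more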
H9c2 protect – cardioprotection against H2O2-induced cell death, primary screen, uHTS, H9c2 cells, ATPLite luminescence | H9c2 cardiomyocytes, H2O2 injury protection, 2 h | protection from H2O2 cell death, % at 20 µM | hit rate 0.63% among 360,000;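 active means compounds giving at least 50% protection of heart cells from peroxide-induced death in the single-dose screen, raw or plate-pattern-corrected value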
PLC-gamma1 inh – PLC-gamma1 enzyme inhibitors, primary screen, biochemical, fluorescence, purified enzyme | AID 720700, 2013 | fluorogenic substrate | hit rate 0.84% among 370,000 | inhibition, % at 12.2 µM | 1-phosphatidylinositol 4,5-bisphosphate phosphodiesterase gamma-1 (Homo sapiens), P19174; in the data active means inhibition above about 9.5%
FAS-TE conf – FAS thioesterase domain inhibitors, confirmation, biochemical, fluorescence intensity, single concentration; shares compounds with FAS-TE inh; recombinant FAS-TE, OMFH fluorogenic substrate; inhibition, % at 15 µM; hit rate 45% among 2,300; AID 624325, 2012;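 active means compounds inhibiting the enzyme by at least 50% at 15 µM in any one of the replicates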
Numbers stand for hits; - = inactive; . = not tested or not shown.

SMILES | PLCb3 inh | FAS-TE inh | H9c2 protect | PLC-gamma1 inh | FAS-TE conf
CC(C)[C@H](NC(=O)OCc1ccccc1)C(=O)N[C@@H](Cc1ccccc1)C1(O)CN(C)C(C(=O)NCc2ccccn2)CO1 (stereo partly specified) | - | . | . | - | .
CC(C)c1ccc(OCC(=O)NCc2n[nH]c(=O)c3ccccc23)cc1 | - | - | - | - | .
Cc1nn(-c2cc(N3CCCC3)ccc2[N+](=O)[O-])c(=O)c2ccccc12 | - | - | - | - | .
COC(=O)[C@]12C=CCN1[C@@H](c1ccc(C(F)(F)F)cc1)c1c(c3ccccc3n1S(=O)(=O)c1ccc(C)cc1)C2 | - | . | . | - | .
Cc1ccc2nc(CN(C)C(=O)[C@H](CCc3ccccc3)NC(=O)[C@H]3O[C@@H](n4cnc5c(N)ncnc54)[C@H](O)[C@@H]3O)[nH]c2c1 | - | . | . | - | .
C[C@H]1[C@@H]2C[C@@]3(O[C@H](c4ccccn4)N=C3C[C@@H]1c1ccccc1)N(Cc1ccncc1)C2=O | - | . | . | - | .
COc1cc([N+](=O)[O-])c(OC)cc1Nc1ccccc1C(=O)O | - | . | . | - | .
O=C(NC(=O)N1CCCCCC1)c1ccccc1 | - | - | - | - | .
O=c1c2ccccc2c2ccccc2c(=O)n1CC1CCCO1 (stereo unspecified) | - | - | - | - | .
CCN(CC)C(=O)CC[C@H]1CC[C@]2(CCCN(Cc3cccs3)C2)O1 | - | . | . | - | .
O=C(Nc1cccc(C(F)(F)F)c1)c1cccnc1NCCc1ccccc1 | - | 53 | - | - | -
CCOC(=O)c1ccc[n+](C(C)C(=O)c2ccc(-c3ccccc3)cc2)c1 (stereo unspecified) | - | - | - | - | .
CC1(C)CC(=O)C=C(c2ccc(COC(=O)/C=C/c3ccccc3)cc2)C1=O | - | - | - | - | .
COc1ccc(NC(=O)/C(C#N)=C/c2cc(C)n(-c3ccc(N4CCOCC4)c([N+](=O)[O-])c3)c2C)cc1 | - | 79 | - | - | -
Cn1c(=NC(=O)c2ccc(S(=O)(=O)N3CCCc4ccccc43)cc2)sc2cc(S(C)(=O)=O)ccc21 | - | 83 | - | - | -
COc1cc(NC(=O)c2cc3nc(-c4ccccc4)cc(-c4ccccc4)n3n2)cc(OC)c1OC | - | 51.5 | 80.1 | - | -
O=C(CCCC(=O)Nc1cccc(Br)c1)N/N=C/c1cc([N+](=O)[O-])ccc1O | - | 54 | - | - | 72
Cc1ccc(C)c(NC(=O)CN(C)C(=O)Cc2ccc(Cl)cc2Cl)c1 | - | - | - | - | .
Cc1cccc(COC[C@H](CC(C)C)N2CCN(C(=O)c3ccc(C(C)(C)C)cc3)CCC2=O)c1 | - | 54.3 | . | - | 44.7
Cc1ccccc1-n1c(SCC(=O)c2c(N)n(C)c(=O)n(C)c2=O)nc2sc3c(c2c1=O)CCCC3 | - | 90 | - | - | -
COc1ccc(CCN(C)S(=O)(=O)c2cn(C)c(=O)n(C)c2=O)cc1OC | - | - | - | - | .
Cc1cc2ncn(/N=C/c3ccc(-c4ccccc4)o3)c2cc1C | - | 50 | - | - | -
Fc1nc(F)c(F)c(NCCCNc2c(F)c(F)nc(F)c2F)c1F | - | 55 | - | - | 57
COc1ccc(N(C)S(=O)(=O)c2cccc(C(=O)N3CCN(S(=O)(=O)c4ccc(C)cc4)CC3)c2)cc1 | - | 52 | - | - | -
O=C(N[C@H](Cc1ccccc1)C(=O)NCc1ccco1)[C@H]1O[C@@H](n2ccc(=O)[nH]c2=O)[C@H](O)[C@@H]1O | - | . | . | - | .
SMILES | PLCb3 inh | FAS-TE inh | H9c2 protect | PLC-gamma1 inh | FAS-TE conf
Cc1ccc(-c2cc(NC(=O)Cc3c(C)[nH]c4ccccc34)ccc2Nc2cccnc2)cc1 | - | . | . | - | .
CCCCCCCCNC(=O)C1CSCCS(=O)(=O)N1Cc1ccc(F)cc1 (stereo unspecified) | - | . | . | - | .
Cc1nc(N2CCN(S(=O)(=O)c3cccc4nonc34)CC2)c2c3c(sc2n1)CCCC3 | - | 54.1 | 48.7 | - | -
CS(=O)(=O)Nc1ccc(-c2cn3cccnc3n2)cc1 | - | - | - | - | .
O=C1OCCN1C(=O)[C@H]1[C@H](c2ccc(F)cc2)C(c2ccc(F)cc2)=NN1c1ccccc1 | - | 74 | - | - | -
Cc1c(NC(=O)C(C)OC(=O)c2cc(-c3cccc4ccccc34)nc3ccccc23)c(=O)n(-c2ccccc2)n1C (stereo unspecified) | - | 73 | - | - | -
O=C(CN1CCN(c2ccccc2)CC1)Nc1cccc([N+](=O)[O-])c1 | - | 51.3 | - | - | 50.3
COc1ccc(CNS(=O)(=O)c2ccccc2Br)c(OC)c1 | - | . | . | - | .
COc1ccccc1CNC(=O)c1cc(S(=O)(=O)N2CCN(c3ccccc3)CC2)ccc1Cl | - | 65 | - | - | -
COc1ccc(-n2nc(C(=O)NCC(=O)N3CCN(c4cccc(Cl)c4)CC3)c3ccccc3c2=O)c(OC)c1 | - | 55 | - | - | -
O=C(CNC1CCCCC1)Nc1cccc([N+](=O)[O-])c1 | - | - | - | - | .
CC(C)(C)OC(=O)N1CCC2(CC1)Oc1ccc(F)cc1C(=O)C21CC(c2ccccc2)=NO1 (stereo unspecified) | - | 59 | - | - | -
O=C(Nc1cccc([N+](=O)[O-])c1)NC1CCCCCCC1 | - | 53 | - | - | 63
O=C1OCCN1C(=O)[C@H]1[C@H](c2ccc(Cl)cc2)C(c2ccc(F)cc2)=NN1c1ccccc1 | - | 74 | - | - | -
O=C(CCC(=O)Nc1cccc(Cl)c1)N/N=C/c1cc([N+](=O)[O-])ccc1O | - | 65 | - | - | 83
Cc1cccc(COCC(CC(C)C)N2CCN(C(=O)c3ccc(C(C)(C)C)cc3)CCC2=O)c1 (stereo unspecified) | - | 58.6 | - | - | 56.4
CN(C)S(=O)(=O)c1ccc(C(=O)Nc2nnc(-c3cccs3)o2)cc1 | - | - | - | - | .
CCOC(=O)[C@H]1[C@H]2COc3ccc(Br)cc3[C@@H]2N2C(=O)c3c(C)cc(C)cc3NC(=O)[C@@]12C | - | 68 | - | - | -
O=C(NN=Cc1c(O)ccc2ccccc12)c1ccncc1 | - | - | - | - | .
CC(C)c1ccccc1-n1c(SCC(=O)N2CCc3ccccc3C2)nc2ccccc2c1=O | - | 60 | - | - | -
Cc1cccc(COCC(CC(C)C)N2CCN(C(=O)c3ccc(C(F)(F)F)cc3)CCC2=O)c1 (stereo unspecified) | - | - | - | - | .
Cc1ccc(-c2cc(-c3nnc(SCC(=O)NC4CCCCC4)n3N)[nH]n2)cc1 | - | . | . | - | .
